What follows are sequences tested against HOXC9 (Homo sapiens, UniProt P31274 178-260, R193K) (assay: PBM; 200 nM protein, PBS). Conditions: dsDNA, one strand shown.
Chain of HOXC9 (Homo sapiens, UniProt P31274 178-260, R193K) (P31274 178-260 R193K): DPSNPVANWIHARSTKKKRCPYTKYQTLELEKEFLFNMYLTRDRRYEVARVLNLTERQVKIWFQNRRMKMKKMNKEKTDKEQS

Sequence | binding signal
ATGAACTA | 10.9 upbm affinity estimate (log intensity, higher = more binding, comparable within an allelic series)
CACTAATA | 11.4 upbm affinity estimate (log intensity, higher = more binding, comparable within an allelic series)
CCCCAGGG | 9.59 upbm affinity estimate (log intensity, higher = more binding, comparable within an allelic series)
CCTCTGGA | 9.64 upbm affinity estimate (log intensity, higher = more binding, comparable within an allelic series)
CGTAAAGA | 11.2 upbm affinity estimate (log intensity, higher = more binding, comparable within an allelic series)
CTGCATAA | 11.2 upbm affinity estimate (log intensity, higher = more binding, comparable within an allelic series)
ATATTGCA | 11.3 upbm affinity estimate (log intensity, higher = more binding, comparable within an allelic series)
GAGAGCTC | 9.3 upbm affinity estimate (log intensity, higher = more binding, comparable within an allelic series)
CTGTTATA | 11.5 upbm affinity estimate (log intensity, higher = more binding, comparable within an allelic series)
CGGGAGCC | 9.62 upbm affinity estimate (log intensity, higher = more binding, comparable within an allelic series)
CGCATTTA | 11.2 upbm affinity estimate (log intensity, higher = more binding, comparable within an allelic series)
CTGGACGC | 9.69 upbm affinity estimate (log intensity, higher = more binding, comparable within an allelic series)
AGCCGACC | 9.61 upbm affinity estimate (log intensity, higher = more binding, comparable within an allelic series)
TGATTGCA | 11.2 upbm affinity estimate (log intensity, higher = more binding, comparable within an allelic series)
CTATAGAA | 11.1 upbm affinity estimate (log intensity, higher = more binding, comparable within an allelic series)
ACTTTACG | 11.5 upbm affinity estimate (log intensity, higher = more binding, comparable within an allelic series)
TTCATAAA | 11.7 upbm affinity estimate (log intensity, higher = more binding, comparable within an allelic series)
AGGACGTG | 9.75 upbm affinity estimate (log intensity, higher = more binding, comparable within an allelic series)
AGGGGGTG | 9.39 upbm affinity estimate (log intensity, higher = more binding, comparable within an allelic series)
CCTGCACC | 9.3 upbm affinity estimate (log intensity, higher = more binding, comparable within an allelic series)

Sequence | binding signal
CACCATTA | 11.8 upbm affinity estimate (log intensity, higher = more binding, comparable within an allelic series)
CCGGAAGG | 9.73 upbm affinity estimate (log intensity, higher = more binding, comparable within an allelic series)
CCAGCCCG | 9.7 upbm affinity estimate (log intensity, higher = more binding, comparable within an allelic series)
AGGGACCC | 9.63 upbm affinity estimate (log intensity, higher = more binding, comparable within an allelic series)
TAAGAATA | 10.9 upbm affinity estimate (log intensity, higher = more binding, comparable within an allelic series)
AGTATTAT | 11.6 upbm affinity estimate (log intensity, higher = more binding, comparable within an allelic series)
TTATACAA | 11.2 upbm affinity estimate (log intensity, higher = more binding, comparable within an allelic series)
AGACCAGG | 9.61 upbm affinity estimate (log intensity, higher = more binding, comparable within an allelic series)
CGGTCCAG | 9.64 upbm affinity estimate (log intensity, higher = more binding, comparable within an allelic series)
ATCTACTA | 10.8 upbm affinity estimate (log intensity, higher = more binding, comparable within an allelic series)
AGTATAAC | 11 upbm affinity estimate (log intensity, higher = more binding, comparable within an allelic series)
GGGGGGCA | 9.49 upbm affinity estimate (log intensity, higher = more binding, comparable within an allelic series)
ATCTTTAA | 11.4 upbm affinity estimate (log intensity, higher = more binding, comparable within an allelic series)
ATGTTAAC | 11.1 upbm affinity estimate (log intensity, higher = more binding, comparable within an allelic series)
CGGTGCCA | 9.49 upbm affinity estimate (log intensity, higher = more binding, comparable within an allelic series)
ATTGTATG | 11.1 upbm affinity estimate (log intensity, higher = more binding, comparable within an allelic series)
AGCCCGGC | 9.64 upbm affinity estimate (log intensity, higher = more binding, comparable within an allelic series)
ACTAAATA | 11.6 upbm affinity estimate (log intensity, higher = more binding, comparable within an allelic series)
ATAGTCAA | 10.8 upbm affinity estimate (log intensity, higher = more binding, comparable within an allelic series)
GGGCCCCC | 9.51 upbm affinity estimate (log intensity, higher = more binding, comparable within an allelic series)

Each sequence was assayed against PROP1 (Homo sapiens, UniProt O75360 56-141) (assay: PBM; 200 nM protein, PBS). Conditions: dsDNA, one strand shown.
Chain of PROP1 (Homo sapiens, UniProt O75360 56-141) (O75360 56-141): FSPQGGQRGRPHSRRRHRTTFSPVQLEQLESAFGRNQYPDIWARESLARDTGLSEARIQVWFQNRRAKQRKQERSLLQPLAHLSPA

Sequence | binding signal
CGGGAGCC | 6.62 upbm affinity estimate (log intensity, higher = more binding, comparable within an allelic series)
CTGGACGC | 6.69 upbm affinity estimate (log intensity, higher = more binding, comparable within an allelic series)
CGGTGCCA | 6.41 upbm affinity estimate (log intensity, higher = more binding, comparable within an allelic series)

These sequences were tested against PROP1 (Homo sapiens, UniProt O75360 56-141, R99H) (assay: PBM; 200 nM protein, PBS). Conditions: dsDNA, one strand shown.
Chain of PROP1 (Homo sapiens, UniProt O75360 56-141, R99H) (O75360 56-141 R99H): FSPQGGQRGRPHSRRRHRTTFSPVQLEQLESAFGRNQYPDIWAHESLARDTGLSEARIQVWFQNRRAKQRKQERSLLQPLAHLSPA

Sequence | binding signal
CGGGAGCC | 6.7 upbm affinity estimate (log intensity, higher = more binding, comparable within an allelic series)
CTGGACGC | 6.62 upbm affinity estimate (log intensity, higher = more binding, comparable within an allelic series)
CGGTGCCA | 6.46 upbm affinity estimate (log intensity, higher = more binding, comparable within an allelic series)

Each sequence was assayed against HOXC9 (Homo sapiens, UniProt P31274 178-260, R222W) (assay: PBM; 200 nM protein, PBS). Conditions: dsDNA, one strand shown.
Chain of HOXC9 (Homo sapiens, UniProt P31274 178-260, R222W) (P31274 178-260 R222W): as the sequence (P31274 178-260 R193K) above, with K16R, R45W counted along it

Sequence | binding signal
CCCCAGGG | 9.62 upbm affinity estimate (log intensity, higher = more binding, comparable within an allelic series)
CCTCTGGA | 9.74 upbm affinity estimate (log intensity, higher = more binding, comparable within an allelic series)
GAGAGCTC | 9.65 upbm affinity estimate (log intensity, higher = more binding, comparable within an allelic series)
CGGGAGCC | 9.69 upbm affinity estimate (log intensity, higher = more binding, comparable within an allelic series)
CTGGACGC | 9.74 upbm affinity estimate (log intensity, higher = more binding, comparable within an allelic series)
AGCCGACC | 9.74 upbm affinity estimate (log intensity, higher = more binding, comparable within an allelic series)
AGGACGTG | 9.71 upbm affinity estimate (log intensity, higher = more binding, comparable within an allelic series)
AGGGGGTG | 9.42 upbm affinity estimate (log intensity, higher = more binding, comparable within an allelic series)
CCTGCACC | 9.7 upbm affinity estimate (log intensity, higher = more binding, comparable within an allelic series)
CACCATTA | 10.6 upbm affinity estimate (log intensity, higher = more binding, comparable within an allelic series)
CCGGAAGG | 9.78 upbm affinity estimate (log intensity, higher = more binding, comparable within an allelic series)
CCAGCCCG | 9.67 upbm affinity estimate (log intensity, higher = more binding, comparable within an allelic series)
AGGGACCC | 9.54 upbm affinity estimate (log intensity, higher = more binding, comparable within an allelic series)
AGACCAGG | 9.71 upbm affinity estimate (log intensity, higher = more binding, comparable within an allelic series)
CGGTCCAG | 9.63 upbm affinity estimate (log intensity, higher = more binding, comparable within an allelic series)
GGGGGGCA | 9.28 upbm affinity estimate (log intensity, higher = more binding, comparable within an allelic series)
CGGTGCCA | 9.58 upbm affinity estimate (log intensity, higher = more binding, comparable within an allelic series)
AGCCCGGC | 9.67 upbm affinity estimate (log intensity, higher = more binding, comparable within an allelic series)
GGGCCCCC | 9.4 upbm affinity estimate (log intensity, higher = more binding, comparable within an allelic series)

These sequences were tested against PROP1 (Homo sapiens, UniProt O75360 56-141, F88S) (assay: PBM; 200 nM protein, PBS). Conditions: dsDNA, one strand shown.
Chain of PROP1 (Homo sapiens, UniProt O75360 56-141, F88S) (O75360 56-141 F88S): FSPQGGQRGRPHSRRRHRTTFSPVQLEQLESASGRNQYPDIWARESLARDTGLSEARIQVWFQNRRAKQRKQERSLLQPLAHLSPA

Sequence | binding signal
CGGGAGCC | 6.53 upbm affinity estimate (log intensity, higher = more binding, comparable within an allelic series)
CTGGACGC | 6.59 upbm affinity estimate (log intensity, higher = more binding, comparable within an allelic series)
CGGTGCCA | 6.5 upbm affinity estimate (log intensity, higher = more binding, comparable within an allelic series)
